Screening results (PubChem)
Most compounds without a hit are left out; they make up all but 22% or so of the library.
CHX counter = counter-screen hit for Shiga toxin inhibitors, cycloheximide | cell reporter, cycloheximide protein synthesis inhibition counterscreen | max response, % | 300,000 tested, 12% active | AID 2314; in the data active = max response mostly above about 13%, no sharp cut-off; inactive = mostly below about 14%; note: read at 38.3 µM for the half of the compounds with a filed dose; 0% is about no effect
Shiga inhibitor = blocks Shiga toxin action in Vero cells; AID 2315; inhibition, % at 38.7 µM; Vero cells, Shiga toxin protein synthesis inhibition reporter; 290,000 tested, 9.2% active; in the data active = inhibition mostly above about 28%, no sharp cut-off; inactive = mostly below about 43%; note: 0% is about no effect
Pf growth 48h = P. falciparum growth inhibition at 48 hours (one generation) | Potency, µM (doses to about 28.7 µM), inactives show top-dose activity change, negative = inhibition, hits mostly inhibitors | P. falciparum luciferase growth in erythrocytes, 48 h | 310,000 tested, 5.9% active | AID 504832; note: potency is the fitted concentration of half-maximal effect; % is set by controls: 0 for no effect and ±100 for the full control effect
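Cell-based growth assay: transgenic P. falciparum expressing firefly luciferase, cultured in red cells within RPMI 1640 containing 0.5% w/v Albumax, 24 mM bicarbonate and gentamycin. A drop in luciferase activity indicates inhibition.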
Pf growth 96h = P. falciparum growth inhibition at 96 hour, primary screen for plastid delayed-death inhibitors. P. falciparum luciferase reporter growth, 96 h. Potency, µM (doses to about 28.7 µM), for the others: at the top dose activity change, negative = inhibition, most hits filed as inhibitors. 320,000 tested, 6.9% active; note: potency is the fitted concentration of half-maximal effect; % is set by controls: 0 for no effect and ±100 for the full control effect
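Cell-based qHTS: luciferase-tagged P. falciparum in erythrocytes (2% hematocrit, 0.05% parasitemia final) incubated with compounds for 96 hours, 37 C, 5% CO2; luciferase detection reagent then added and luminescence measured.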
LmPK inhibitor = inhibitors of Leishmania mexicana pyruvate kinase; Q27686; purified LmPK, Kinase-Glo ATP luminescence, 1 h; Potency, µM (series often up to 57.5 µM), for inactives: at the highest dose activity change, negative = inhibition, hits mostly inhibitors; 290,000 tested, 0.37% active; AID 1721; note: potency is the fitted concentration of half-maximal effect; % is set by controls: 0 for no effect and ±100 for the full control effect
Target sequence (Q27686 whole entry, looked up): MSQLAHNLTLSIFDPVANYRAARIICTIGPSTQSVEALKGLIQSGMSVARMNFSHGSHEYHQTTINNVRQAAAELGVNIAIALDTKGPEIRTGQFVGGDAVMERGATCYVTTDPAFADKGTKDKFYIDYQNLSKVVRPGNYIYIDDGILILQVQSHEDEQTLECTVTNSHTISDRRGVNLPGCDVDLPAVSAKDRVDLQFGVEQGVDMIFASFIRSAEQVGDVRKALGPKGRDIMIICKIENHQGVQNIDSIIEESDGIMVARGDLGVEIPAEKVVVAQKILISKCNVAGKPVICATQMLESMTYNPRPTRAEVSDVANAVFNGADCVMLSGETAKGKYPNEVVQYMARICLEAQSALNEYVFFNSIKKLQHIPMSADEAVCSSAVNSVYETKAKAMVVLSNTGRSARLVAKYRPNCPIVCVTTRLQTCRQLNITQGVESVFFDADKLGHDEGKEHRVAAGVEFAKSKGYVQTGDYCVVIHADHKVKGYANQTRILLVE
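Screened at intermediate enzyme activity to detect both inhibitors and activators: LmPK at 0.1 nM, with a 0.5 nM enzyme column as activation reference. PEP 0.5 mM, ADP 0.1 mM; ATP detected by luminescence after 1 h.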
* = called active by the depositor; ? = inconclusive; / = not tested or not shown; [ ] = dose if it differs, or a comment. Unless noted, calls come from the whole dose curve; as a rule, active = well fitted inhibition curve with a large enough effect; inconclusive = small, poorly fitted or top-dose-only effect, or another doubt; inactive = no such curve, though single readings can be large or run the other way.

SMILES	CHX counter	Shiga inhibitor	Pf growth 48h	Pf growth 96h	LmPK inhibitor
CC(C)(C)c1cc(Cl)ccc1OCCn1ccnc1	1.4	-13.0	5.86µM*	?	-7.8%
Cc1nn(CC(=O)NCC(C)c2ccccc2)c(=O)c2cccn12 (centres undefined)	7.1	4.3	22.6%	27.4%	2.6%
Clc1ccccc1-c1nc(-c2ccncc2)no1	26.3*	97.4*	135.8%	165.9%	?
Cc1c(Cl)cccc1NC(=S)NCC(c1cccnc1)N(C)C (centres undefined)	-0.7	-2.2	-4.9%	?	3.5%
Cc1cnc(C(=O)Nc2nnc(SCc3c(Cl)cccc3Cl)s2)cn1	-2.1	11.3	2.62µM*	2.94µM*	-4.8%
CC1CCCCC1NC(=O)CCCc1nc2ccccc2c(=O)[nH]1 (centres undefined)	7.8*	23.4	-30.0%	?	0.6%
CCCCn1c(CN2CCN(c3cccc(Cl)c3)CC2)nc2c1c(=O)[nH]c(=O)n2C	-3.0	-11.5	?	35.2%	6.4%
CNC(=O)COc1coc(CN2CCN(c3cccc(Cl)c3)CC2)cc1=O	-2.4	-3.8	-11.3%	8.2%	3.1%
CN(CC(=O)Nc1ccccc1Cl)C(=O)Cn1cc(C(F)(F)F)ccc1=O	/	/	20.8%	39.7%	/
COCc1c(CCl)cnc(C)c1O	8.1*	47.9*	-26.2%	9.28µM*	-3.4%
Cc1cc(-n2c(C)cc(C(=O)CCl)c2C)no1	7.2	-18.3	-23.0%	?	-0.6%
Nc1ccc(C(=O)OCC(=O)N2CCc3ccccc3C2)cc1[N+](=O)[O-]	38.5*	56.9*	48.1%	-27.4%	3.4%
O=C(CNc1cccc(S(=O)(=O)N2CCOCC2)c1)Nc1ccccc1F	15.5	-12.2	-0.2%	-28.9%	-2.3%
COc1ccccc1-c1cc(C(F)(F)F)nc(S(=O)(=O)CCCC(=O)NC(C)C)n1	-3.2	-11.4	-8.4%	12.6%	-0.9%
O=Cc1cn(Cc2ccc(Br)cc2)c2ccccc12	0.4	3.3	6.6%	20.0%	1.0%
COCCNC(=O)C(c1ccc(F)cc1)N(C(=O)CCC(=O)Nc1nccs1)c1ccc(C)cc1 (centres undefined)	0.3	1.4	?	31.6%	0.9%
Cc1nc(-c2ccccc2)nc2[nH]c(=O)n(-c3ccccc3)c(=O)c12	31.0*	54.1*	39.5%	/	1.2%
N#Cc1c(-c2ccco2)cc(-c2cccnc2)nc1N	-6.7	-23.8	12.6%	3.3%	-0.6%
O=C(COCC(=O)N/N=C/c1ccccc1F)N/N=C/c1ccccc1F	11.0	21.5	-13.5%	9.28µM*	1.1%
CCCC(=O)Nc1nc(-c2ccccc2)ns1	85.7*	27.5*	223.7%	219.8%	6.7%
CC(C)c1cc(NCC2CCCO2)n2c(nc3ccccc32)c1C#N (centres undefined)	0.7	-8.6	6.57µM*	/	-1.3%
C=CCNC(=O)c1c(CSc2ccc(F)cc2)noc1C(=O)NCCC	/	/	9.7%	?	/
COc1ccc(OCc2cc(C(=O)NC3CCOC(C)(C)C3)no2)c2ccccc12 (centres undefined)	96.2*	102.9*	9.28µM*	1.17µM*	-12.1%
CCN1C(=O)[C@H]2[C@@H](c3ccc(-c4ccc(Cl)c(Cl)c4)cc3)N[C@@](CC(C)C)(C(=O)OC)[C@H]2C1=O	/	/	11.7µM*	4.65µM*	/
CN(C)/C=C1\N=C(c2ccccc2)OC1=O	15.4*	19.1	27.4%	34.5%	-15.9%
SMILES	CHX counter	Shiga inhibitor	Pf growth 48h	Pf growth 96h	LmPK inhibitor
COc1cc(/C=C/c2ccc3cccc(O)c3n2)c(Br)cc1O	40.2*	93.4*	?	21.0%	-0.9%
COc1cc(/C=N/NC(=O)c2cc3ccccc3[nH]2)ccc1O	7.4	13.9	?	?	-4.9%
C=CCn1c(SCC(=O)c2cccs2)nnc1-c1cccc(OC)c1	17.6*	36.7*	-7.5%	-12.9%	-6.7%
COc1ccc(CC(=O)OCC(=O)Nc2ncc(Cl)cc2Cl)cc1OC	-2.8	-7.0	/	70.6%	1.3%
COc1ccc([C@@H]2CC=C(C(=O)O)[C@H](c3ccc(Cl)cc3)N2S(=O)(=O)c2ccc(C)cc2)cc1OC	/	/	?	13.1µM*	/
CC(=O)c1c(C)n(CCc2ccc(Cl)cc2)c2ccc(O)cc12	0.2	/	10.9%	5.86µM*	2.2%
O=C(Nc1nccs1)c1cccc(N2C(=O)C3C4C=CC(C4)C3C2=O)c1 (centres undefined)	-3.8	-3.1	8.8%	29.0%	-0.5%
Cc1ccc(S(=O)(=O)N(CC(=O)N2CCc3ccccc3C2)c2ccc(Cl)c(Cl)c2)cc1	-2.0	-11.7	10.4µM*	?	0.9%
O=C(NCCN1CCN(c2ccc([N+](=O)[O-])cc2)CC1)NCc1ccccc1	-1.5	-19.9	6.7%	25.5%	0.1%
O=C(CCC(=O)c1ccc(F)cc1)Nc1cccc(Br)c1	4.8	-1.1	-3.3%	-15.2%	-3.5%
CN(CCCNC(=O)CCc1cn(C)c2ccccc12)C1CCCCC1	-0.7	-3.8	-9.8%	11.9%	-4.1%
C=CCn1c(COC)nnc1SCC(=O)c1ccc(F)cc1	15.7*	44.3*	27.2%	262.3%	-8.2%
CCC(C)NC(=O)c1cc2cc3ccc(OC)cc3nc2s1 (centres undefined)	57.3*	88.4*	/	6.8%	-22.8%
COc1ccc(-n2nc(C(=O)NCC(=O)N3CCOCC3)c3ccccc3c2=O)cc1OC	-2.4	-7.6	31.1%	?	8.1%
CCOC(=O)C1(Cc2ccc(OC)cc2)CCN(C(=O)c2cc(C)on2)CC1	17.5*	17.9	-4.9%	61.9%	-0.1%
Cn1c(SCC(=O)Nc2ccccc2)nnc1-c1ccc2nonc2c1	-1.7	-1.5	12.8%	12.7%	-9.6%
CC1CC1c1ccc(/C=C(\C#N)C(=O)Nc2cccc(Cl)c2Cl)o1 (centres undefined)	6.5	3.3	24.2%	?	1.3%
NNC(=O)c1ccc(Cn2cc(Br)c(N)n2)cc1	11.8*	18.0	46.7%	0.0%	-5.1%
COc1ccc(N/N=C(/Oc2ccc([N+](=O)[O-])cc2)C(C)=O)cc1	5.6	-1.5	?	11.7µM*	2.0%
